Results filed as inconclusive are left out. Calls of active or inactive are those of the source. Calls come from the whole dose curve; as a rule, active = well fitted curve in the direction sought with a large enough effect in the repeat runs; inconclusive = weak or mixed curves; inactive = no such curve, though single readings can be large; an effect the other way counts as inactive or inconclusive.
What was measured:
[1] = qHTS RealTime-Glo MT Cell Viability Assay in HepG2 cells - 40 hour (AID 1224870); note: nearly all actives have a fitted effect of over 50% in size
Outline: (§1)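 HepG2 cells (600/well) mixed with RealTime-Glo MT reagent, settled 5 h at 37 C/5% CO2 before compound addition. Nonlytic NanoLuc luminescence from viable-cell prosubstrate reduction read repeatedly during 40 h treatment at 37 C.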

[2] = qHTS RealTime-Glo MT Cell Viability Assay in HEK293 cells - 16 hour (AID 1224872); note: top concentration of the series differs between compounds; nearly all actives have a fitted effect of over 50% in size
Outline: (§2)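 HEK293 cells seeded with NanoLuc/prosubstrate reagent, rested 5 h at 37 C, then dosed and kept at 37 C up to 40 h. Nonlytic real-time luminescence from viable cells read at 0, 8, 16, 24, 32 and 40 h.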

[3] = qHTS RealTime-Glo MT Cell Viability Assay in HepG2 cells - 8 hour (AID 1224873); note: nearly all actives have a fitted effect of over 55% in size
Outline: as §1

[4] = qHTS RealTime-Glo MT Cell Viability Assay in HEK293 cells - 40 hour (AID 1224874); conditions: RealTime-Glo luminescence; max response: active compounds read low; note: nearly all actives have a fitted effect of over 50% in size; note: potency is the fitted concentration of half-maximal effect
Outline: (§3)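 Tox21 screen in HEK293 using RealTime-Glo MT chemistry, with cells and reagent co-dispensed. Luminescence proportional to viable cell number was captured at intervals during 40 h compound exposure at 37 C.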

[5] = A CellTox Green Cytotoxicity Assay to monitor cytotoxicity in HEK293 cells - 24 hour (AID 1224875); note: series mostly up to about 77 µM; nearly all actives have a fitted effect of over 45% in size
Outline: (§4)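 Seeding of HEK293 cells together with cytotoxicity dye preceded a 5 h incubation at 37 C/5% CO2. Test compounds in DMSO were then added and fluorescence monitored across 40 h.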

[6] = qHTS RealTime-Glo MT Cell Viability Assay in HepG2 cells - 32 hour (AID 1224877); note: nearly all actives have a fitted effect of over 55% in size
Outline: (§5)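 HepG2 cells (600/well) were dispensed with RealTime-Glo reagents, incubated 5 h at 37 °C, then treated with compounds in DMSO for up to 40 h. Nonlytic NanoLuc luminescence reflecting viable cells was read at each stated time point.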

[7] = A CellTox Green Cytotoxicity Assay to monitor cytotoxicity in HepG2 cells - 24 hour (AID 1224878); note: nearly all actives have a fitted effect of over 45% in size
Outline: (§6)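 Nonlytic assay: viable cells exclude the dye, so fluorescence scales with cell death. HepG2 at 600 cells/well, compounds added after 5 h, signal read across 40 h.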

[8] = A CellTox Green Cytotoxicity Assay to monitor cytotoxicity in HepG2 cells - 40 hour (AID 1224879); note: nearly all actives have a fitted effect of over 40% in size; note: potency is the fitted concentration of half-maximal effect
Outline: as §6

[9] = qHTS RealTime-Glo MT Cell Viability Assay in HEK293 cells - 0 hour (AID 1224880); note: top concentration of the series differs between compounds; nearly all actives have a fitted effect of over 45% in size
Outline: as §3

[10] = A CellTox Green Cytotoxicity Assay to monitor cytotoxicity in HEK293 cells - 32 hour (AID 1224881); note: nearly all actives have a fitted effect of over 40% in size
Outline: as §4

[11] = A CellTox Green Cytotoxicity Assay to monitor cytotoxicity in HepG2 cells - 0 hour (AID 1224882); note: nearly all actives have a fitted effect of over 35% in size
Outline: as §6

[12] = A CellTox Green Cytotoxicity Assay to monitor cytotoxicity in HepG2 cells - 32 hour (AID 1224883); note: nearly all actives have a fitted effect of over 50% in size; note: potency is the fitted concentration of half-maximal effect
Outline: as §6

[13] = A CellTox Green Cytotoxicity Assay to monitor cytotoxicity in HEK293 cells - 8 hour (AID 1224884); note: nearly all actives have a fitted effect of over 35% in size
Outline: as §4

[14] = qHTS RealTime-Glo MT Cell Viability Assay in HepG2 cells - 16 hour (AID 1224885); note: nearly all actives have a fitted effect of over 50% in size
Outline: as §5

[15] = qHTS RealTime-Glo MT Cell Viability Assay in HEK293 cells - 24 hour (AID 1224886)
Outline: as §2

[16] = qHTS RealTime-Glo MT Cell Viability Assay in HEK293 cells - 8 hour (AID 1224887)
Outline: as §3

[17] = A CellTox Green Cytotoxicity Assay to monitor cytotoxicity in HEK293 cells - 16 hour (AID 1224888); note: nearly all actives have a fitted effect of over 35% in size
Outline: as §4

[18] = qHTS RealTime-Glo MT Cell Viability Assay in HepG2 cells - 0 hour (AID 1224889); note: nearly all actives have a fitted effect of over 50% in size
Outline: as §5

[19] = A CellTox Green Cytotoxicity Assay to monitor cytotoxicity in HepG2 cells - 16 hour (AID 1224876); note: nearly all actives have a fitted effect of over 45% in size; note: potency is the fitted concentration of half-maximal effect
Outline: as §6

[20] = A CellTox Green Cytotoxicity Assay to monitor cytotoxicity in HEK293 cells - 40 hour (AID 1224871); note: nearly all actives have a fitted effect of over 45% in size
Outline: as §4
% is set by controls: 0 for no effect and ±100 for the full control effect.

CCOC(=O)c1ccc(OCCN2C[C@H](O)[C@@H](O)[C@H](O)[C@H]2CO)cc1
inactive: Potency [1] | Potency [2] | Potency [3] | max response [4] 1.01% | Potency [5] | Potency [6] | Potency [7] | Potency [8] | Potency [9] | Potency [10] | Potency [11] | Potency [12] | Potency [13] | Potency [14] | Potency [15] | Potency [16] | Potency [17] | Potency [18]

C/C=C(/C(=C/C)c1ccc(O)cc1)c1ccc(O)cc1
active: Potency [4] 19 µM | Potency [19] 15.1 µM | Potency [8] 19 µM | Potency [12] 16.9 µM
inactive: Potency [1] | Potency [2] | Potency [3] | Potency [5] | Potency [6] | Potency [10] | Potency [11] | Potency [13] | Potency [14] | Potency [16] | Potency [17]

CC(=O)Nc1ccc(C)cc1C
inactive: Potency [1] | Potency [2] | Potency [3] | max response [4] -0.695% | Potency [5] | Potency [19] | Potency [6] | Potency [7] | Potency [8] | Potency [9] | Potency [11] | Potency [12] | Potency [13] | Potency [14] | Potency [15] | Potency [16] | Potency [18]

CCOC(=O)c1ccc(C#Cc2ccc3c(c2)C(C)(C)CCS3)nc1
active: Potency [8] 0.301 µM
inactive: Potency [1] | Potency [20] | Potency [3] | Potency [5] | Potency [19] | Potency [6] | Potency [7] | Potency [9] | Potency [10] | Potency [11] | Potency [13] | Potency [14] | Potency [17] | Potency [18]

CCCCCC[C@@H](O)C/C=C\CCCCCCCC(=O)O
inactive: Potency [1] | Potency [2] | Potency [3] | max response [4] 13.2% | Potency [5] | Potency [19] | Potency [6] | Potency [7] | Potency [8] | Potency [9] | Potency [10] | Potency [11] | Potency [12] | Potency [13] | Potency [14] | Potency [15] | Potency [16] | Potency [17] | Potency [18]

CC(=O)OCCN(CCOC(C)=O)c1ccc(N=Nc2ccc([N+](=O)[O-])cc2C#N)cc1
inactive: Potency [1] | Potency [20] | Potency [5] | Potency [19] | Potency [6] | Potency [7] | Potency [8] | Potency [10] | Potency [11] | Potency [12] | Potency [13] | Potency [14] | Potency [17] | Potency [18]

CCC1CO1 (stereo unspecified)
inactive: Potency [1] | Potency [2] | Potency [3] | max response [4] 4.39% | Potency [5] | Potency [19] | Potency [6] | Potency [7] | Potency [8] | Potency [9] | Potency [10] | Potency [11] | Potency [12] | Potency [13] | Potency [14] | Potency [15] | Potency [16] | Potency [17] | Potency [18]

C(=C\c1ccccc1)/c1ccccc1
inactive: Potency [1] | Potency [2] | Potency [3] | max response [4] 7.61% | Potency [19] | Potency [6] | Potency [7] | Potency [8] | Potency [9] | Potency [11] | Potency [12] | Potency [13] | Potency [14] | Potency [16] | Potency [18]

O=C(O)CCC(=O)C(=O)O
inactive: Potency [1] | Potency [2] | Potency [3] | max response [4] 0.138% | Potency [5] | Potency [19] | Potency [6] | Potency [8] | Potency [9] | Potency [10] | Potency [11] | Potency [12] | Potency [13] | Potency [14] | Potency [15] | Potency [16] | Potency [18]

CCCCCC[C@@H](O)C/C=C\CCCCCCCC(=O)OCC(O)CO (stereo partly specified)
inactive: Potency [1] | Potency [2] | Potency [3] | max response [4] 10.7% | Potency [5] | Potency [6] | Potency [7] | Potency [8] | Potency [9] | Potency [10] | Potency [11] | Potency [12] | Potency [13] | Potency [14] | Potency [16] | Potency [17] | Potency [18]

CC1=Nc2ccc3ccccc3c2C1(C)C
inactive: Potency [1] | Potency [20] | Potency [3] | max response [4] -26.2% | Potency [5] | Potency [6] | Potency [9] | Potency [10] | Potency [11] | Potency [14] | Potency [18]

O=C1c2ccccc2C(=O)C1(O)O
inactive: Potency [1] | Potency [2] | Potency [3] | max response [4] -22.4% | Potency [5] | Potency [6] | Potency [7] | Potency [9] | Potency [10] | Potency [11] | Potency [13] | Potency [14] | Potency [15] | Potency [16] | Potency [17] | Potency [18]

CC(C)(O)c1ccc(CNC(=O)c2cccnc2Oc2ccc3nonc3c2)cc1
inactive: Potency [1] | Potency [20] | Potency [3] | Potency [5] | Potency [19] | Potency [6] | Potency [7] | Potency [8] | Potency [9] | Potency [10] | Potency [11] | Potency [12] | Potency [14] | Potency [16] | Potency [18]

COc1ccc(OC(=O)N(CC(=O)O)Cc2ccc(OCCc3nc(-c4ccccc4)oc3C)cc2)cc1
inactive: Potency [1] | Potency [2] | Potency [3] | max response [4] -9.99% | Potency [5] | Potency [19] | Potency [6] | Potency [7] | Potency [8] | Potency [9] | Potency [10] | Potency [11] | Potency [12] | Potency [13] | Potency [14] | Potency [15] | Potency [16] | Potency [17] | Potency [18]

CC(C)=CCC1C(=O)N(c2ccccc2)N(c2ccccc2)C1=O
inactive: Potency [1] | Potency [2] | Potency [3] | max response [4] 4.23% | Potency [5] | Potency [19] | Potency [6] | Potency [7] | Potency [8] | Potency [9] | Potency [10] | Potency [11] | Potency [12] | Potency [13] | Potency [14] | Potency [15] | Potency [16] | Potency [17] | Potency [18]
